In article PMC4336329 (PLoS ONE, 2015):
Hit rate of the full screen: of about 310,000 compounds, about 14,000 (4.5%) showed an effect of 50% or more. Effects have a minus sign here. Only a selection was taken, and strong results are over-represented in it overall.

target: human ether-à-go-go-related gene (hERG) potassium channel (human, UniProt Q12809); experiment: primary screen, population patch clamp on CHO cells stably expressing hERG; higher = less effect of the substance
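Also: peak tail current of the secondary pulse compared with the same well before compound.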

Sequence of human ether-à-go-go-related gene (hERG) potassium channel (Q12809 whole entry, looked up): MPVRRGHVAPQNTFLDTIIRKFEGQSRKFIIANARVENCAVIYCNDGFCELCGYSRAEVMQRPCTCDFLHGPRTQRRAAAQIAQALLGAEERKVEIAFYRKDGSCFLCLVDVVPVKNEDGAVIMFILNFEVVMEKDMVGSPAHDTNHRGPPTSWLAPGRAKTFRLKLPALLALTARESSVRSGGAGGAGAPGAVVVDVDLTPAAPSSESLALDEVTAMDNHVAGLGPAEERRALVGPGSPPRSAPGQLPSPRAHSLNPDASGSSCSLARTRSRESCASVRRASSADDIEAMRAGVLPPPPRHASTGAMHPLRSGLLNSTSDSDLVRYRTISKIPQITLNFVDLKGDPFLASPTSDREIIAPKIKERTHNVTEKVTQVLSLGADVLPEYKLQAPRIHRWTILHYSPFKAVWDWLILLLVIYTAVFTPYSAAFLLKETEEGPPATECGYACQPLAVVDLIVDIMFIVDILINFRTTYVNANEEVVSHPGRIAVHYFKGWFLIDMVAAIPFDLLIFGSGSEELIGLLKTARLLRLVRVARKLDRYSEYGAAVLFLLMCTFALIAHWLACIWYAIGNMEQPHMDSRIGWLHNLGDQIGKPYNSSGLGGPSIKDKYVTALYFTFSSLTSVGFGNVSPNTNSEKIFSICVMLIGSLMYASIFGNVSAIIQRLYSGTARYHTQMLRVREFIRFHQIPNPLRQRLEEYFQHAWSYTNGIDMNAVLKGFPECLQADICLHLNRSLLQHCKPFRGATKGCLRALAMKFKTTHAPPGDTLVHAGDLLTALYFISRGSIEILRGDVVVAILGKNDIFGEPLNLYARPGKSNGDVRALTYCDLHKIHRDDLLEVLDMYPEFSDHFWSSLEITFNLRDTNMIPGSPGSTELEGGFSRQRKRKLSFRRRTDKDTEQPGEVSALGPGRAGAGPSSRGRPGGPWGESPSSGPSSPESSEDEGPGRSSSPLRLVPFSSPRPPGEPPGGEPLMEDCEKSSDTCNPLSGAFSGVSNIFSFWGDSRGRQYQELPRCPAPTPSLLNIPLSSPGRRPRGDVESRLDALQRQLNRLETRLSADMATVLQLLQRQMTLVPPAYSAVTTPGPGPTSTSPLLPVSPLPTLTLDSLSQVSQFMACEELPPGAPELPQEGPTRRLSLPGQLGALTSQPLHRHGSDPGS

Compound | hERG current change (%, negative = inhibition) at 10uM
CCS(=O)(=O)NC(C)C(c1cccs1)N1CCN(c2ccc(F)cc2)CC1 (stereo not drawn) | -8.13%
CC1(C)Nc2ccccc2C(=O)N1c1ccccc1 | 20.5%
CC[C@]12CCCN3CCc4c(n(c5ccccc45)[C@](O)(C(=O)OC)C1)[C@@H]32 | -72.4%
CSc1ccccc1OCc1cc(C(=O)N(C)C(C)c2nc(C)cs2)no1 (stereo not drawn) | -63.6%
NC(=O)NCCCC(=O)OCC(=O)c1ccc2ccccc2c1 | 13.4%
CCn1cc(C(=O)O)c(=O)c2cc(F)c(N/N=C/c3ccccc3[N+](=O)[O-])cc21 | -51.2%
COc1ccc(N2CC(C(=O)NCCC3=CCCCC3)CC2=O)c(OC)c1 (stereo not drawn) | -4.67%
C[C@@H]1CC=C[C@H]2[C@H]1C(=O)N(Cc1ccccc1)[C@H]2c1ccc2ccccc2c1 | 3.52%
CCn1c(=O)c(C(=O)NCCNCCO)c(O)c2ccccc21.Cl | 5.89%
Cc1cc(C)c(NC(=O)CS)c(Cl)c1 | 6.4%
O=C(NCCN1CCOCC1)C1CCN(Cc2ccccc2O)CC1 | 19.2%
CN(C)c1ccc(/C=C(\NC(=O)c2ccccc2)C(=O)NCCN2CCOCC2)cc1 | -19.9%
CC(C)CN1CCN(Cc2cccc3nccnc23)CC1CCO (stereo not drawn) | -8.4%
Brc1ccc(OCCN2CCOCC2)cc1 | 4.54%
CCC(=O)Nc1cccc(C(=O)/C=C/c2ccccc2)c1 | -37%
c1nc(N2CCCC2)c2[nH]cnc2n1 | -3.15%
CCC(=O)/C=C1\Sc2ccccc2N1CC | -3.72%
CCOc1ccc(N/C(=N/c2nc(C)cc(C)n2)NC(C)=O)cc1 | -12.2%
O=[N+]([O-])c1ccc(S(=O)(=O)NCCN2CCOCC2)cc1 | 11.2%
O=C(NCCn1cc(SCc2ccc(F)cc2)c2ccccc21)c1c(F)cccc1F | 9.31%
Cc1ccc(NC(=O)CNCc2ccccn2)cc1S(=O)(=O)N(C)C | 20.9%
COc1ccc(NC(=O)CSc2nnc(Cc3cccn3C)n2-c2ccc(F)cc2)cc1 | -21.7%
c1cnc(NCCNc2ncccn2)nc1 | 9.05%
CCOC(=O)c1ccc(N2C(=O)CC(Nc3ccc(CCO)cc3)C2=O)cc1 (stereo not drawn) | -25.5%

Compound | hERG current change (%, negative = inhibition) at 10uM
O=C1CCCc2c1cc(C(=O)Nc1ccc(Br)cn1)c(=O)n2-c1ccccc1 | -2.93%
Cn1c(Sc2ccc([N+](=O)[O-])cc2C(F)(F)F)nnc1-c1ccccc1 | -55%
N#Cc1cccc(NC(=O)CSc2nnc(C3CC3)n2C2CC2)c1 | -52.4%
CCOc1ccccc1C(=O)N1CCC(n2nnc3cc(C(F)(F)F)ccc32)CC1 | -60%
CCn1c(=O)cc(OCC(=O)N2CCN(c3ccc(F)cc3)CC2)c2ccccc21 | -69.8%
Cc1ccc(NC(=O)C2CCC(CNC(=O)[C@@H]3Cc4ccccc4CN3)CC2)cc1 (stereo partly drawn) | -25.8%
Cc1ccc(N(C(=O)Cc2cccs2)C(C(=O)NCC2CCCO2)c2ccncc2)cc1 (stereo not drawn) | 11.5%
O=C(NCCCN1CCN(c2cccc(Cl)c2)CC1)c1nc(-c2ccncc2)no1 | -63.2%
O=C(NCCN1CCN(c2ccccc2)CC1)c1cccc(Br)c1 | -60.2%
Cc1nnc(SCC(=O)NNC(=O)CC#N)[nH]c1=O | -7.01%
N#Cc1cc2c(=O)n3ccccc3nc2n(Cc2cccnc2)c1=O | -21%
CC(C)CN(CC(C)C)C(=O)c1cccc(S(=O)(=O)N2CCc3ccccc32)c1 | -24.9%
CN1CCc2c(sc(NC(=O)c3ccc(C(=O)c4ccccc4)cc3)c2C(N)=O)C1.Cl | 11.5%
O=C(NCCCN1CCOCC1)c1ccc(N2CCCC2)c([N+](=O)[O-])c1 | -16.8%
CC(C)[C@H]1CN(C)CCN1Cc1cn(C)nc1-c1cccc(Cl)c1 | -27%
CCOc1ccc(S(=O)(=O)N(CC)CC)cc1NC(=O)c1ccc(N2CCCC2=O)cc1 | 18.2%
O=C(NCCCN1CCOCC1)C1CC(=O)N(c2ccccc2)C1 (stereo not drawn) | 12.1%
Cc1cc(=O)[nH]c(SCC(=O)Nc2ccc(S(=O)(=O)N3CCOCC3)cc2)n1 | -3.3%
COc1ccc(NS(=O)(=O)c2cc(-c3cnc(C4CC4)o3)ccc2C)cc1 | 6.02%
CN1CCN(C(=O)/C(=C/c2ccccc2F)NC(=O)c2ccccc2)CC1 | -29.2%
COc1ccc(/C=N/n2cnnc2SCc2ccccc2)cc1 | -2.99%
O=C(NCCN1CCOCC1)c1cccc(Cl)c1 | -1.9%
Cc1ccc(CN2CCN(Cc3ccc(O)cc3)CC2CCO)o1 (stereo not drawn) | -7.85%
Cc1cccc(NC(=O)CCN2C(=O)C3C4C=CC(C4)C3C2=O)c1 (stereo not drawn) | 13.6%

Compound | hERG current change (%, negative = inhibition) at 10uM
O=C(C1CC1)N(Cc1ccco1)c1nc(-c2ccccc2)cs1 | -8.62%
O=C(O)c1ccccc1OCCOc1ccccc1 | 3.63%
CN(C)C(CNC(=O)c1cc(S(=O)(=O)N(C)c2ccc(F)cc2)ccc1Cl)c1ccco1 (stereo not drawn) | -28.3%
O=C(CSc1cccc[n+]1[O-])Nc1ccc(C(F)(F)F)cc1[N+](=O)[O-] | 4.31%
C#CCOCCOCCOCCNc1nc(N2CCN(C(=O)C(Cc3ccc(O)cc3)n3cc(C(N)C(C)CC)nn3)CC2)nc(N2CCN(C(=O)C(Cc3ccc(O)cc3)n3cc(C(N)C(C)CC)nn3)CC2)n1.Cl (stereo not drawn) | -13.3%
O=C(CN1C(=O)NC2(CCCC2)C1=O)OCCOc1cccc(Cl)c1 | -7.43%
Cc1cc(NC(=O)CSc2nc3c(C)c(C)ccc3cc2C)no1 | -44.6%
O=S(=O)(c1ccccc1)c1nc(-c2cccs2)oc1NCc1cccnc1 | -50.5%
C[C@]12CC[C@@H]3c4ccc(O)cc4CC[C@H]3[C@@H]1CC[C@@H]2OC(=O)CCC1CCCC1 | 14%
O=C1CCCc2c1nc(-c1ccco1)n2O | 12.1%
COC(=O)c1ccc(CSc2nnc(NC(=O)C3CCCO3)s2)cc1 (stereo not drawn) | -23.5%
CCCCN(CCCC)CCCNC(=O)C12CN(Cc3ccccc3)CC1C(c1cccc([N+](=O)[O-])c1)=NO2 (stereo not drawn) | -80.6%
Cc1ccccc1-c1nc(S(=O)(=O)c2ccc(Cl)cc2)c(NCCN2CCOCC2)o1 | -20.2%
COc1cc2c(cc1OC)C(C)N(CCc1ccc(Cl)cc1)CC2.O=C(O)/C=C\C(=O)O (stereo not drawn) | -70.2%
O=C(CCN1CCCCCC1)Nc1ccc2c(c1)OCCO2.O=C(O)C(=O)O | -1.98%
Cc1ccc(OCC(O)CNCc2ccc(F)cc2)cc1 (stereo not drawn) | -40.5%
CC(C(=O)O/N=C(\N)c1cccnc1)c1ccc([N+](=O)[O-])cc1 (stereo not drawn) | -56.8%
CCc1ccc(/C=c2\s/c(=C\C(=O)C(C)(C)C)[nH]c2=O)cc1 | 15.2%
COc1ccc(-c2c/c(=N\c3nc(-c4ccccc4)c(C)s3)c3ccccc3o2)cc1O | 4.17%
Cl.OC(COc1ccccc1)CN1C2=NCCCN2c2ccccc21 (stereo not drawn) | -67%
CCNCc1ccccc1OCc1ccccc1.Cl | -3.77%
CCOC(=O)C1=C(COC(=O)COc2ccc(C(=O)CC)cc2)NC(=O)NC1C (stereo not drawn) | -25.5%
O=C(CN1CCCN(S(=O)(=O)c2ccc(F)cc2)CC1)Nc1cccc(F)c1 | -50.3%
COc1ccc(N2CCN(CC(=O)NC(=O)NCc3ccccc3)CC2)cc1 | 10.4%

Compound | hERG current change (%, negative = inhibition) at 10uM
CCOc1ccc(S(=O)(=O)N2CCC(C(=O)OC(C)C(=O)N3CCOCC3)CC2)cc1 (stereo not drawn) | -25.2%
Cc1c(CNC(=O)C2CC2)c(-n2cccc2)n(Cc2ccccc2)c1C | 27.1%
O=C(COC(=O)Cc1ccccc1[N+](=O)[O-])NCC1CCCCC1 | 0.647%
O=C(CCC(=O)OCC(=O)c1ccc(-c2ccccc2)cc1)Nc1cccc(Cl)c1 | 1.65%
CCOc1ccccc1CN1CCN(C/C=C/c2ccc(OC)cc2)CC1CCO (stereo not drawn) | -65%
CN1CCN(C(=O)/C(=C\c2cccc([N+](=O)[O-])c2)NC(=O)c2cccs2)CC1 | -25.4%
CCN(c1ccccc1)S(=O)(=O)c1ccc(OC)c(NC(=O)CCc2nc3ccccc3c(=O)[nH]2)c1 | -51.2%
COc1ccc(COC(=O)C2=C(C)NC(=O)NC2c2cccc(OC)c2OC)cc1 (stereo not drawn) | 5.25%
OCC1(Cc2ccccc2)CCCN(Cc2ccc3c(c2)OCCO3)C1 (stereo not drawn) | -24.6%
O=C(Nc1ccc(Cl)cc1F)c1cccc2ccccc12 | 12.2%
CCOc1cc(CN2CCN(C(=O)c3ccco3)CC2)ccc1OC | -28.7%
COC(=O)c1ccccc1NC(=O)C1CCN(C(=O)N2CCOc3ccccc32)CC1 | -59.6%
CC12CCC(C(=O)O)(c3nc4cc([N+](=O)[O-])ccc4nc31)C2(C)C (stereo not drawn) | -1.75%
Cc1ccc(C(=O)Nc2cccc(C(F)(F)F)c2)cc1Nc1ncnc2nc[nH]c12 | -60.2%
CCCCn1c(CCNC(=O)CCC)nc2ccccc21 | -7.83%
Fc1ccccc1N1CCN(Cc2c(F)cccc2F)CC1 | 7.89%
O=C(CCSc1ccccn1)c1ccccc1 | 8.82%
O=S(=O)(Cc1ccccc1)N1CCCC(c2nc(-c3ccc(F)cc3)no2)C1 (stereo not drawn) | -3.59%
O=C(O)c1ccc(Cl)c(S(=O)(=O)Nc2ccc(OCc3ccccc3)cc2)c1 | 7.79%
Cc1ccccc1NC(=S)N(CCN1CCOCC1)Cc1ccccc1F | 30.1%
COc1ccc(N2CCN(CC(=O)c3c[nH]c4ccccc34)CC2)cc1 | 8.09%
